# Most compounds without a hit are left out; they make up all but 1.3% or so of the library.
# eLon inh = inhibitors of E. coli Lon protease, primary screen, biochemical, fluorescence polarization. P0A9M0. purified E. coli Lon protease. inhibition, % at 7.94 µM. 0.42% of 360,000 active. AID 602123, 2011; in the data active = inhibition above about 13%, passing the limit was not always enough;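 note: 0% = enzyme with probe and DMSO and 100% = no enzyme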
# EBV gp42 block = Epstein-Barr virus gp42 inhibitors, primary screen, biochemical, uHTS, fluorescence polarization. inhibition, % (tested at 21.74 µM). Fluorescence polarization binding assay, mP read-out. Glycoprotein 42 (Epstein-Barr virus (strain AG876)), Q1HVG2. AID 1085, 2008. 0.42% of 220,000 active; in the data active = inhibition above about 50%
# GLD-1 TGE inh = GLD-1/TGE RNA complex disruptors, primary screen, biochemical, fluorescence polarization | Female germline-specific tumor suppressor gld-1 (Caenorhabditis elegans), Q17339 | purified GLD-1 + fluorescein TGE RNA | inhibition, % at 5.96 µM | 0.44% of 320,000 active | AID 2280, 2010;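 active = percent inhibition above a per-plate cutoff, the plate mean of test compounds plus 3 SD, cut at about 30% in these data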;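 note: 0% = DMSO wells with GLD-1 and probe and 100% = wells lacking GLD-1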
# Target sequence (Q17339 whole entry, looked up): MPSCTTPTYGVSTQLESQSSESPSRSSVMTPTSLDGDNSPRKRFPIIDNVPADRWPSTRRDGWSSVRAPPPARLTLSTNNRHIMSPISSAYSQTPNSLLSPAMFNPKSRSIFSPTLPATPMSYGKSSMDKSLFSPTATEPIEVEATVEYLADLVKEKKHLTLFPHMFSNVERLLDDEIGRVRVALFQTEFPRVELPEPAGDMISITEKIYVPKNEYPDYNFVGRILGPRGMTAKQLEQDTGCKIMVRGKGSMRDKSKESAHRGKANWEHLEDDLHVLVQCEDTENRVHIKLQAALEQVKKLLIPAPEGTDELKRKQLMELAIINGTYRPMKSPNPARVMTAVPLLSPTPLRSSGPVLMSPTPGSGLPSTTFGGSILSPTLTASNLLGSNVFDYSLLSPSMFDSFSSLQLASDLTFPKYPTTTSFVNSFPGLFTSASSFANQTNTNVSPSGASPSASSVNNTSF
# MEX-5 binding = MEX-5 zinc finger RNA-binding disruptors – biochemical, C. elegans, fluorescence polarization, MLPCN library, primary screen; Zinc finger protein mex-5 (Caenorhabditis elegans), Q9XUB2; 0.38% of 300,000 active; activity score (negative = inhibition of binding), % at 10 µM; MEX-5/FITC-TCR2 RNA binding; hits give low values; AID 1832, 2009;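 active = inhibition past about -25% in most replicates, and total fluorescence under double the plate's negative control median, limit read from the data; inconclusive = replicates evenly split on the limit, or fluorescence at least double controls; inactive = too little inhibition in most replicates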;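 note: 0% = DMSO and -100% = 5 µM competing unlabeled TCR2 RNA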
# Bcl-xL primary = inhibitors of human Bcl-xL, primary screen, biochemical, fluorescence polarization, HTS; Bcl-2-like protein 1 (Homo sapiens), Q07817; GST-Bcl-xL / FITC-Bim BH3 peptide fluorescence polarization; inhibition, % at 10.9 µM; 0.7% of 320,000 active; AID 2129, 2009;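 active = inhibition above the mean of all tested compounds plus 3 SD, cutoff set per campaign, cut at about 30% in these data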;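 note: 0% = DMSO wells and 100% = unlabeled Bim-BH3 peptide competitor; inhibitors lower millipolarization by displacing the labeled peptide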
# Active calls of the source: *; i = inactive; ? = inconclusive; . = no result given.
SMILES,eLon inh,EBV gp42 block,GLD-1 TGE inh,MEX-5 binding,Bcl-xL primary
CC1(C)OC(=O)NC1c1ccccc1 (stereo unspecified),0,.,.,.,.
Cn1nc2c3cc(F)ccc3n(Cc3ccc(F)cc3)cc-2c1=O,5,.,6,2,-1
CC(=O)Nc1nc(C)c(-c2csc(Nc3cccc(C(C)=O)c3)n2)s1,-13,.,-4,2,3
O=C(O)c1cc(-c2ccc(/C=C3/SC(=S)N(Cc4ccccc4)C3=O)o2)ccc1Cl,-116,-105,.,.,.
Cn1c(=O)c2[nH]c(N=NNc3ccccc3F)nc2n(C)c1=O,-1,-7,2,-34*,10
Oc1ccc(-c2nc(-c3ccc(O)c(O)c3)cs2)cc1,9,0,-2,-68*,18
Cc1ccc(C(=O)N/C(=C\c2ccc(-c3ccccc3[N+](=O)[O-])o2)C(=O)NCCCN2CCOCC2)cc1,7,.,18,-7,32*
Cc1cc(C)n2nc(SCc3cc(=O)oc4cc(C)c(C)cc34)nc2n1,.,6,-2,1,5
Brc1ccc2nc(C3CCCCC3)c(CC3CCCCC3)n2c1,-7,.,.,.,.
Cc1ccc(C2C(C(=O)c3ccco3)=C(O)C(=O)N2c2ncccn2)cc1 (stereo unspecified),-1,-10,2,2,7
COc1cccc(C(=O)/C=C/Nc2cccc(O)c2)c1,13,-14,14,0,86*
Cc1cc(C)cc(-n2c(N)c(C(=O)Nc3c(C)n(C)n(-c4ccccc4)c3=O)c3nc4ccccc4nc32)c1,1,12,7,1,32*
Cc1cc(-c2cccs2)c2c(N)c(C(=O)c3ccc4c(c3)OCO4)sc2n1,-35,133*,-22,-9,-6
CCn1nnnc1SCC(=O)N(C)C1CCS(=O)(=O)C1 (stereo unspecified),8,.,9,.,-5
COc1ccc(NC(=O)CN(C)C(=O)/C=C/c2ccc(S(=O)(=O)N3CCCCCC3)cc2)cc1,-3,.,9,0,-8
COc1ccc(N2CCN(C(=O)c3ccc(CNS(=O)(=O)c4cc(C)ccc4C)cc3)CC2)cc1,-1,.,.,1,.
Cc1ccc(N2C(=O)C3C(C2=O)C(C(=O)c2ccc(Cl)cc2)N2CCCC32)cc1 (stereo unspecified),5,52*,46*,-2,73*
Cc1cc([N+](=O)[O-])ccc1-c1ccc(/C=N/NC(=O)Cc2ccccc2)o1,-2,89*,-5,-15,-2
Cc1cc(C(=O)Nc2ccncc2)c(C)o1,-1,.,.,.,.
CC(C)OC(=O)CC(=O)c1sc2nc3c(cc2c1N)CN(C)CC3,.,69*,53*,-31*,84*
C[C@@H]1Cc2c(O)c(O)cc(O)c2C(=O)O1,-1,-1,11,-45*,7
CCN1CCN(C(=O)c2ccc(CN(c3ccccc3)S(=O)(=O)c3ccccc3)cc2)CC1,10,-9,8,1,6
COc1ccc2nc(SCC(C)=O)c(C#N)cc2c1,-7,-10,-8,?,32*
COc1ccc(C(=O)NNC(=O)C(=O)NC2CCCCC2)cc1,1,.,-2,1,-4
CC(C)NC(=O)c1sc2nc(-c3cccs3)cc(-c3cccs3)c2c1N,.,64*,-9,-10,1
SMILES,eLon inh,EBV gp42 block,GLD-1 TGE inh,MEX-5 binding,Bcl-xL primary
CN(CC(=O)O)Cc1oc(CO)cc(=O)c1O,-10,.,.,.,.
CCCCNC(=S)N(C)/N=C/c1sc(N2CCCCC2)nc1-c1cccs1,.,31,13,-13,39*
Cc1ccc(S(=O)(=O)c2c(N)n(Cc3ccco3)c3nc4ccccc4nc23)cc1,6,61*,44*,3,30
Cc1cccc(C)c1OCC(O)Cn1ccnc1C (stereo unspecified),8,84*,-4,0,-2
Cc1nc(N)nc(N)c1CCCc1ccc(Cl)c(Cl)c1,8,.,5,5,10
O=C(Nc1cccc(S(=O)(=O)N2CCCCC2)c1)C1CC(=O)N(c2ccc3c(c2)OCCO3)C1 (stereo unspecified),5,.,6,-1,-5
CN(C(=O)CSc1nnc(-c2ccco2)n1C)C1CCCCC1,2,.,.,.,.
O=C(CSc1nc(-c2ccccc2Cl)ns1)NCc1ccc2c(c1)OCO2,-7,-17,-6,3,63*
COc1ccc(N2CCN(C(CNC(=O)c3ccco3)c3cccnc3)CC2)cc1 (stereo unspecified),1,-4,-7,-1,7
CC(=O)c1cc(-c2ccccc2)n(CC(=O)N2CCN(C3CCCC3)CC2)c1C,28,-3,15,-17,45*
COc1ccc(NC(=O)c2cc(C3CCCCN3C(=O)c3cccs3)on2)c(C)c1 (stereo unspecified),-10,.,.,.,.
CCN(CC)c1ccc2cc(-c3nc(-c4ccc(OC)cc4)cs3)c(=O)oc2c1,.,92*,67*,.,107*
COc1ccccc1N1CCN(CCN2C(=O)C3CCCCN3C2=O)CC1 (stereo unspecified),2,.,-7,-2,0
O=C(NC1CC2CCCC(C1)N2Cc1cccs1)c1ccc([N+](=O)[O-])cc1 (stereo unspecified),.,-6,-5,1,3
CC1/C(=N/O)CC(c2ccco2)NC1c1ccco1 (stereo unspecified),-6,5,-1,0,-1
COc1ccccc1OC(=O)Nc1ccc(Cl)cc1,-4,.,11,0,48*
CCOC(=O)c1cc(-c2ccccc2)sc1NC(=S)Nc1cc(C)ccn1,-2,-87,-1,-57*,2
COc1ccc(CCC(=O)Nc2ccc(S(=O)(=O)N3CCCC3)cc2)cc1OC,-2,.,-3,.,-1
CCOC(=O)c1sc2nc3c(SCCC#N)cc(C(=O)c4cc(F)ccc4O)cn3c(=O)c2c1C,-22,-61,-4,5,-2
CCCCn1c(N)c(NCc2ccccc2OC)c(=O)[nH]c1=O,8,-13,21,3,15
Cc1ncc(CN=Cc2ccc(Cl)cc2)c(N)n1,1,-12,-7,0,4
C(=N\N1CCOCC1)/c1cn(-c2ccccc2)nc1-c1ccccc1,-11,-25,13,-1,4
COc1cc(C(c2c(C)[nH][nH]c2=O)c2c(C)[nH][nH]c2=O)cc([N+](=O)[O-])c1O,-6,2,1,-81*,2
O=c1c(/C=C(\O)c2ccccc2)nc2ccccc2n1-c1ccccc1,i,176*,-68,-53*,-49
CC(=O)N1CCN(c2nc(-c3ccco3)c3c(c2C#N)CC(C)(C)SC3)CC1,-3,6,5,-3,12
CC1(CCc2ccccc2)NC(=O)NC1=O (stereo unspecified),11,.,.,.,.
